# Screens as filed in PubChem BioAssay.
# Only some compounds are listed: those with a hit (about 5% of all), similar ones and a draw of the others.
# VACV Venus inh = vaccinia inhibition (Venus reporter). Vaccinia virus Venus reporter expression, fluorescence. Potency, µM (doses to about 36.5 µM), for inactives: at the highest dose activity change, negative = inhibition, most hits filed as inhibitors. hit rate 0.46% among 330,000. AID 720580; calls by dose curve; tested in A549 cells; also: potency is read from the fitted curve at half-maximal effect; nearly all actives have a fitted effect of over 30% in size
# TbPYK inhibitor = blocks Trypanosoma brucei pyruvate kinase; TbPYK enzyme, Kinase-Glo Plus ATP luminescence, 45 min; hit rate 0.12% among 410,000; Potency, µM (top dose mostly 76.8 µM), without a hit: top-dose activity, negative = inhibition, usual class: inhibitors; Q57TT1; AID 624173; also: potency is read from the fitted curve at half-maximal effect; nearly all actives have a fitted effect of over 50% in size
#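 Activity of T. brucei pyruvate kinase was followed by Kinase-Glo Plus luminescence after the enzyme reacted 45 min at room temperature with 130 uM ADP (final) and substrate. Test compounds were added before ADP at multiple concentrations.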
# HCMV antiviral = inhibitors of human cytomegalovirus; hit rate 4.5% among 410,000; HFF cells, HCMV-luciferase reporter, 72 h; stronger effect = lower value; activity change, negative = inhibition, % at 57.5 µM; in the data active = activity change below about -60%; inconclusive = no clear call, values can overlap the other calls; inactive = above about -39%
#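 HFF cells seeded 16 h at 37C, treated with compounds, infected with luciferase-reporter HCMV at MOI 1 PFU/cell; luciferase read at 72 h post infection, normalized to buffer-only and Salinomycin controls.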
# LmPK inhibitor = blocks Leishmania mexicana pyruvate kinase activity | Q27686 | purified LmPK, Kinase-Glo ATP luminescence, 1 h | Potency, µM (titrated, usually from 57.5 µM), for inactives: at the top dose activity change, negative = inhibition, usual class: inhibitors | hit rate 0.37% among 290,000 | AID 1721; also: potency is read from the fitted curve at half-maximal effect
# Target sequence (Q27686 whole entry, looked up): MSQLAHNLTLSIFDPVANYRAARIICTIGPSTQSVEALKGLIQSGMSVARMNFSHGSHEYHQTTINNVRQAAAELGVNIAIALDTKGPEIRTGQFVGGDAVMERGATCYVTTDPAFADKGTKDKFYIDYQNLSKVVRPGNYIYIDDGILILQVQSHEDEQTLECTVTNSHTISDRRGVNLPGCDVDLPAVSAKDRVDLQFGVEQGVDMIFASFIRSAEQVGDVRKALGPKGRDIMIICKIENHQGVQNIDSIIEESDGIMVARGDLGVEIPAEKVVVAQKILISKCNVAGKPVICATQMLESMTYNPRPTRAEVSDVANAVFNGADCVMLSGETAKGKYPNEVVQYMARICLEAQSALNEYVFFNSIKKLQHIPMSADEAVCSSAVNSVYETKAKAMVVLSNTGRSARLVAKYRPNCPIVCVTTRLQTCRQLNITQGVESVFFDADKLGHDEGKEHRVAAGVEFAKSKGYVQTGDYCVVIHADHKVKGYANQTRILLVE
#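 In 50 mM imidazole pH 7.2 with 7 mM MgCl2, LmPK (0.1 nM) turned over PEP (0.5 mM) and ADP (0.1 mM) for 1 h at room temperature. Luciferase read-out of ATP.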
# VACV mCherry inh = vaccinia inhibition (mCherry reporter); Vaccinia virus mCherry reporter infection, fluorescence; Potency, µM (doses to about 36.5 µM), for inactives: top-dose activity change, negative = inhibition, usual class: inhibitors; hit rate 0.63% among 310,000; calls by dose curve; tested in A549 cells; also: potency is read from the fitted curve at half-maximal effect; nearly all actives have a fitted effect of over 35% in size
# * = called active by the depositor; i = inactive; ? = inconclusive; . = no result given; [ ] = dose if it differs, or a comment. Unless noted, calls follow the shape of the dose curve; as a rule, active = well fitted curve in the direction sought with a large enough effect; inconclusive = small, poorly fitted or top-dose-only effect, or another doubt; inactive = no such curve, though single readings can be large; an effect the other way counts as inactive or inconclusive. % is scaled to controls: 0 for no effect and ±100 for the full control effect.
SMILES,VACV Venus inh,TbPYK inhibitor,HCMV antiviral,LmPK inhibitor,VACV mCherry inh
COc1ccc(N(CC(=O)NCCSC2CCCCC2)S(=O)(=O)c2ccc(C)cc2)cc1,-15%,-3%,15,-12%,i
CSc1ccccc1OCc1cc(C(=O)N2CCc3[nH]cnc3C2c2ccccn2)no1 (stereo not given),-25%,-7%,-60*,0%,-6%
CC1(C)N=C(N)N=C(N)N1c1ccc(Oc2ccc(Cl)cc2)c(Cl)c1,?,2%,-100*,0%,?
CCCCNC(=O)C1CC(c2c(Cl)cccc2Cl)=NO1 (stereo not given),-26%,4%,?,2%,-5%
O=C(O/N=C1/CCCc2occc21)c1ccc(Cl)cc1Cl,2%,-10%,-37,-9%,-8%
Cc1cc(C)cc(NC(=O)c2cnn(-c3ccc(C)c(C)c3)c2C2CCNCC2)c1,-15%[7.34 µM],6%,-93*,.,-16%[7.34 µM]
CCc1oc2ccccc2c1C(=O)CCN1CCCCC1,.,-12%,-35,2%,.
COCCNC(=O)c1ccc(-n2c(-c3ccccc3)cc3c2CCCCC3)cc1,-21%,7%,-99*,.,-23%
c1ccc(NN(Cc2cnccn2)c2ccccc2)cc1,-8%,-10%,-24,.,-5%
COc1ccc(N2C(=O)/C(=C/C=C/c3ccccc3[N+](=O)[O-])C(=O)NC2=S)cc1,7%,20µM*,0,-2%,9%
CN1N=C(N)c2cn(C3OC(COP(=O)(O)O)C(O)C3O)c3ncnc1c23 (stereo not given),-8%,-27%,-70*,.,?
O=C(c1ccncc1)c1nccn1-c1ccccn1,-12%,-10%,41,0%,i
CC(Sc1ncnc2sccc12)C(=O)Nc1ccc(S(=O)(=O)N2CCOCC2)cc1 (stereo not given),?,2%,-4,.,16µM*
COc1ccc(Nc2oc(COc3ccc(C)cc3)nc2C#N)cc1,.,.,?,8%,.
Cc1ccc(C(=O)N/C(=C\c2ccc(Br)cc2)c2nc(=S)[nH][nH]2)cc1,?,1%,-71*,6%,-8%
Cc1nnsc1C(=O)NC1CCCc2c1cnn2-c1ccc(F)cc1F (stereo not given),-15%,2%,-92*,-12%,-20%
O=C(/C=C/c1ccccc1)Nc1cccnc1Cl,-18%,0%,35,-26%,-22%
Oc1ccccc1C=NNc1nc2ccccc2s1,-29%,3%,87,.,?
Nc1nc2c([nH]c(=S)n2C2OC(CO)C(O)C2O)c(=O)[nH]1 (stereo not given),0%,.,.,.,i
Cc1nn(C(=O)c2ccccc2)c(C)c1Sc1ccc(Cl)cc1,-17%,1%,-74*,.,-8%
CCCCn1c(/C=N/Nc2nc3ccccc3[nH]2)nc2ccccc21,11µM*,-11%,-37,5%,?
Cn1c(=O)cc(OCCCC(=O)NC2CCCC2)c2ccccc21,.,-1%,148,-3%,.
O=C(NCc1ccccc1)C1=C[C@H](C2CCCCC2)C[C@H](OCc2ccc(CO)cc2)O1,?,-7%,-84*,8%,i
O=C(COc1ccccc1F)Nc1ccc2nc(SCC(=O)N3CCOCC3)sc2c1,-20%,0%,-68*,.,-23%
CCC(C)C(NC(=O)CCCNC(=O)CCC(=O)OC1O[C@H]2OC3(C)CC[C@H]4[C@H](C)CCC(C1C)C24OO3)C(=O)O (stereo not given in full),.,.,-19,-1%,.
SMILES,VACV Venus inh,TbPYK inhibitor,HCMV antiviral,LmPK inhibitor,VACV mCherry inh
O=C(Nc1ccc[n+](CC(=O)c2cccc3ccccc23)c1)c1ccccc1,?,-7%,?,-1%,16µM*
O=S(=O)(c1ccc(Cl)cc1)N1c2ccccc2Oc2nc3ccccc3nc21,-12%,9%,?,-5%,-1%
COCCNc1nnc(SCC(=O)c2cc(C)n(C3CC3)c2C)s1,-13%,3%,-8,.,i
CCC(C#N)(CC)P(=S)(c1ccccc1)c1ccccc1,-17%,5%,-73*,1%,-2%
CC1(C)Cc2ccccc2-c2nnc(SCC(=O)Nc3nc4ccccc4s3)n21,.,4%,-83*,5%,.
Cc1ccc(-c2n[nH]c3c2C(c2cccs2)N(c2ccc(Cl)cc2)C3=O)cc1 (stereo not given),-23%,6%,-105*,.,?
COc1cc(/C=C/C(=O)OCC(=O)N2CCCc3ccccc32)ccc1OC(F)F,1%,4%,20,.,-25%
C1=C(c2c[nH]c3ccccc23)CCN(Cc2ccccc2)C1,.,-1%,-97*,2%,.
Oc1ccc(-c2n[nH]c(=S)n2Cc2ccco2)cc1,.,?,8,11µM*,.
CCc1c(C)sc2c1CCN(Cc1ccc(C#N)cc1)C2c1ccccc1 (stereo not given),16%,0%,-24,.,-5%
COc1ccccc1NC1=NCCS1,.,0%,19,-7%,.
Cn1c(N)c(C(=O)COC(=O)c2cc(C3CC3)nc3ccccc23)c(=O)n(Cc2ccccc2)c1=O,-18%,3%,58,-1%,-9%
O=C1C2C3CC4C5C3C1C5C1(SCCS1)C42 (stereo not given),-4%,-9%,-87*,.,10%
Cc1cc(C)nc(-n2ncc3c2CC(c2cccc(Cl)c2)CC3=O)n1 (stereo not given),?,-1%,-89*,7%,10µM*
CCOc1ccccc1NC(=S)NCCc1ccc(F)cc1,.,-2%,-65*,4%,.
Cc1ccc(NC(=O)C2CCCN2S(=O)(=O)c2ccc3c(c2)CCCC(=O)N3)cc1Cl (stereo not given),?,1%,?,.,?
Cc1ccc(Oc2nc(C(F)(F)F)nc3ccccc23)cc1,-13%,1%,-69*,-5%,-11%
O=C1Nc2cc(C(=O)NCC3CCCO3)ccc2S/C1=C/c1ccccc1F (stereo not given),.,-2%,?,-2%,.
O=c1c(C=Nc2ccc(Oc3ccccc3)cc2)c[nH]n1-c1cccc(Cl)n1,-9%,-9%,-65*,1%,-8%
CC(=O)C1=C(C)N(Cc2ccc(Br)cc2)C(=S)NC1c1cccc(Cl)c1 (stereo not given),.,.,-13,.,.
N/C(=N\OC(=O)C12CC3CC(CC(C3)C1)C2)c1ccccn1,-5%,-8%,101,0%,-12%
CCOC(=O)C1=C(C)NC2=C(C(=O)CCC2)C1c1cn(Cc2ccc(Cl)cc2Cl)nc1-c1ccccc1 (stereo not given),?,1%,-90*,3%,?
COc1ccc(N2C(=O)/C(=C/c3cccs3)C(=O)NC2=S)cc1,53%[7.34 µM],?,-31,15%,19%[7.34 µM]
COc1ccc(OC)c(C2c3c(-c4ccc(Br)cc4)n[nH]c3C(=O)N2c2ccc(Cl)cc2)c1 (stereo not given),-24%,-9%,-105*,.,?
